{
  "source": "PubChem BioAssay (Tox21)",
  "note": "Records with an inconclusive call do not appear. A number with no mark means an inactive call. Active and inactive are the calls of the source. The call rests on the fitted dose curve; in most records, active means well fitted cell-killing curve with a large enough effect in the repeat runs; inconclusive means weak or mixed curves, or effect the other way; inactive means flat fitted curve, though single readings scatter. On the % scale 0 is the no-effect control and ±100 the full control effect.",
  "data": [
    {"assay": "cAMP Responsive Elements (CRE) small molecule agonists, cell-based qHTS assay: qHTS cell viability counter screen (AID 2060914); further: nearly all actives have a fitted effect of over 50% in size", "conditions": "CRE-bla HEK293T viability, CellTiter-Glo luminescence, 5 h; series mostly up to 92.4 µM; activity change, negative = cytotoxicity: at the top concentration", "procedure,_shortened": "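CRE-bla HEK293T cells in 10% dialyzed FBS medium were exposed to compounds for 3 h at 37C after 18 h plating. CellTiter-Glo was then added in the same wells, and luminescence was read after 30 min at room temperature.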", "values": [
      {"compound": "Nc1c[n+](N2CCOCC2)no1", "activity change, negative = cytotoxicity": "1.23% [at 42.5 µM]"},
      {"compound": "O=C(NCCc1c[nH]c2ccccc12)c1cccnc1", "activity change, negative = cytotoxicity": "-0.389% [at 42.5 µM]"},
      {"compound": "Nc1nc2ccc(OC(F)(F)F)cc2s1", "activity change, negative = cytotoxicity": "-7.73% [at 42.5 µM]"},
      {"compound": "S=C(S)NCCNC(=S)S", "activity change, negative = cytotoxicity": "-16.8%"},
      {"compound": "Oc1ccccc1C=NCc1ccccc1", "activity change, negative = cytotoxicity": "-5.55% [at 42.5 µM]"},
      {"compound": "CCCC(C)=O", "Potency": "inactive"},
      {"compound": "C=C(C)C(=O)OCC1CCCO1", "note": "(stereo not given)", "activity change, negative = cytotoxicity": "1.56%"},
      {"compound": "c1ccc2ccccc2c1", "Potency": "inactive"},
      {"compound": "CCOC(=O)n1ccn(C)c1=S", "activity change, negative = cytotoxicity": "1.58%"},
      {"compound": "CC1=C(C)C(=O)C(CCCCC#CCCCC#CCO)=C(C)C1=O", "activity change, negative = cytotoxicity": "-16.1% [at 42.5 µM]"},
      {"compound": "O=CCCCC=O", "Potency": "inactive"},
      {"compound": "CC(=O)CCc1ccccc1", "Potency": "inactive"},
      {"compound": "Oc1ccc2c(c1)CCC2", "activity change, negative = cytotoxicity": "2.49%"},
      {"compound": "Cc1cc(C)cc([N+](=O)[O-])c1", "activity change, negative = cytotoxicity": "-0.081%"},
      {"compound": "CCCCCCCCCCCCN1CCOCC1", "activity change, negative = cytotoxicity": "3.55%"},
      {"compound": "Cc1ccc(C(=O)c2cc(O)c(O)c([N+](=O)[O-])c2)cc1", "Potency": "inactive"},
      {"compound": "CC(=O)Nc1ccc(C(=O)CCl)cc1", "Potency": "inactive"},
      {"compound": "CCOC(=O)c1ccc(OCCN2C[C@H](O)[C@@H](O)[C@H](O)[C@H]2CO)cc1", "activity change, negative = cytotoxicity": "12% [at 42.5 µM]"},
      {"compound": "CC1CCCCC1", "activity change, negative = cytotoxicity": "-11.2%"},
      {"compound": "Oc1cc2ccccc2cc1O", "activity change, negative = cytotoxicity": "-10.4%"},
      {"compound": "BrCCCCCBr", "activity change, negative = cytotoxicity": "-3.12%"},
      {"compound": "C=COCC1CCC(CO)CC1", "note": "(stereo not given)", "activity change, negative = cytotoxicity": "-0.545%"},
      {"compound": "Cc1c(NC(=O)c2cccnc2)c(=O)n(-c2ccccc2)n1C", "activity change, negative = cytotoxicity": "6.95% [at 42.5 µM]"},
      {"compound": "CCN(CC)CCCC(C)Nc1c2ccc(Cl)cc2nc2ccc(OC)cc12", "note": "(stereo not given)", "activity change, negative = cytotoxicity": "6.25% [at 42.5 µM]"},
      {"compound": "COc1ccc(OC)c(C(O)CNC(=O)CN)c1", "note": "(stereo not given)", "Potency": "inactive"},
      {"compound": "Oc1ccc(CCNCCCCCCNCCc2ccccc2)cc1O", "activity change, negative = cytotoxicity": "0.996% [at 42.5 µM]"},
      {"compound": "c1coc(Cn2cccc2)c1", "activity change, negative = cytotoxicity": "1.92%"},
      {"compound": "CCCCN", "activity change, negative = cytotoxicity": "5.28% [at 42.5 µM]"},
      {"compound": "CCCCCCO", "Potency": "inactive"},
      {"compound": "Cc1ccc(N)cc1S(=O)(=O)O", "activity change, negative = cytotoxicity": "-0.896%"},
      {"compound": "O=C(OOC(=O)c1ccccc1)c1ccccc1", "activity change, negative = cytotoxicity": "-1.57% [at 42.5 µM]"},
      {"compound": "CC(=O)OCC(=O)[C@H]1CC[C@H]2[C@@H]3CCC4=CC(=O)CC[C@]4(C)[C@H]3CC[C@]12C", "activity change, negative = cytotoxicity": "-1.4% [at 42.5 µM]"},
      {"compound": "Cn1nnc2c(C(N)=O)ncn2c1=O", "activity change, negative = cytotoxicity": "5.64% [at 42.5 µM]"},
      {"compound": "CCCCCC1Nc2cc(C(F)(F)F)c(S(N)(=O)=O)cc2S(=O)(=O)N1", "note": "(stereo not given)", "activity change, negative = cytotoxicity": "-4.55% [at 42.5 µM]"},
      {"compound": "CC(=O)OC1C2(C)CCC(C2)C1(C)C", "note": "(stereo not given)", "activity change, negative = cytotoxicity": "6.37%"},
      {"compound": "O[C@@H](COc1cccc2ncccc12)CN1CCN(C2c3ccccc3[C@@H]3[C@H](c4ccccc42)C3(F)F)CC1", "note": "(stereo not given in full)", "activity change, negative = cytotoxicity": "4.12% [at 42.5 µM]"},
      {"compound": "CCOC(=O)c1ccccc1C", "activity change, negative = cytotoxicity": "-7.13%"},
      {"compound": "CSc1ccc(/C=C2/C(C)=C(CC(=O)O)c3cc(F)ccc32)cc1", "activity change, negative = cytotoxicity": "-0.287% [at 42.5 µM]"},
      {"compound": "Oc1ccc(C(c2ccc(O)cc2)C(Cl)(Cl)Cl)cc1", "Potency": "inactive"},
      {"compound": "O=Cc1cc2ccccc2o1", "activity change, negative = cytotoxicity": "9.16%"}
    ]}
  ]
}
